{"source": "PubChem BioAssay", "note": "Activity calls are given as the source filed them. How the calls were made is not given here."}
{"biological_target": "Pantothenate synthetase (Mycobacterium tuberculosis (strain ATCC 25618 / H37Rv)) (UniProt P9WIL5)", "sequence (P9WIL5 whole entry, looked up)": "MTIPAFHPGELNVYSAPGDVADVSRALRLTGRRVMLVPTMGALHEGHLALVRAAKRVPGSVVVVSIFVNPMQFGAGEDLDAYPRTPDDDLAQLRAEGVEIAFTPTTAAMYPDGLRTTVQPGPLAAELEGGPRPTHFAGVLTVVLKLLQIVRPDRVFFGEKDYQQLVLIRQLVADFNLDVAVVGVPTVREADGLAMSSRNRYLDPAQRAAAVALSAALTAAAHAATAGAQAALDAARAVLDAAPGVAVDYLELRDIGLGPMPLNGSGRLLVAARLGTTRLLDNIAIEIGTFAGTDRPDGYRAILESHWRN", "test": "Coupled enzyme confirmation of inhibitors against recombinant Mtb PanC (AID 375);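 further: 0% = full reaction with vehicle and 100% = no enzyme background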", "details": "coupled enzyme assay; at 10 µM, hits give high values"}
{"compound": "COc1ccc(-c2cn3cc(C)ccc3n2)cc1OC", "inhibition": "8% (inactive)"}
{"compound": "CCOC(=O)Cn1c(N2CCOCC2)nc2c1c(=O)[nH]c(=O)n2C", "inhibition": "5% (inactive)"}
{"compound": "CC(=O)c1cccc(NS(=O)(=O)c2ccc3c(c2)oc(=O)n3C)c1", "inhibition": "0% (inactive)"}
{"compound": "CCOc1ccc(CNc2ccc3c(c2)ncn3C)cc1", "inhibition": "0% (inactive)"}
{"compound": "Cc1ccc(-c2nc3cc(NC(=O)C(C)C)ccc3o2)cc1", "inhibition": "0% (inactive)"}
{"compound": "Cc1nccn1CCCN1C(=O)OC2(CCCCC2)C1(C)O", "note": "(stereo unspecified)", "inhibition": "0% (inactive)"}
{"compound": "CCOC(=O)c1cnc(SC2CC(=O)N(c3ccc(OC)c(OC)c3)C2=O)nc1N", "note": "(stereo unspecified)", "inhibition": "0% (inactive)"}
{"compound": "CCC(C)(C)NC(=O)C(c1ccco1)N(C(=O)Cn1nnc2ccccc21)c1ccc2c(c1)OCO2", "note": "(stereo unspecified)", "inhibition": "0% (inactive)"}
{"compound": "COc1ccc(OC)c(NC(=O)C23CCC(C)(C(=O)C2)C3(C)C)c1", "note": "(stereo unspecified)", "inhibition": "3% (inactive)"}
{"compound": "COCCOC(=O)C1=C(C)Nc2ncnn2C1c1ccc(F)cc1", "note": "(stereo unspecified)", "inhibition": "0% (inactive)"}
{"compound": "CCCNC(=O)C1CC(=O)N(c2ccc(OCC(=O)Nc3cc(C)cc(C)c3)cc2)C1", "note": "(stereo unspecified)", "inhibition": "0% (inactive)"}
{"compound": "COC(=O)CCC(=O)Nc1cccc(Br)c1", "inhibition": "0% (inactive)"}
{"compound": "CCOC(=O)c1ccccc1NC1c2ccccc2C(=O)N1C1CCN(C(=O)OCC)CC1", "note": "(stereo unspecified)", "inhibition": "2% (inactive)"}
{"compound": "CC(C)CCNC(=O)C(C)N(Cc1ccc(F)cc1)C(=O)c1ccc(CN2CCCCC2)o1", "note": "(stereo unspecified)", "inhibition": "1% (inactive)"}
{"compound": "O=C1C2C3C=CC(C3=C3CCCCC3)C2C(=O)N1c1ccccc1", "note": "(stereo unspecified)", "inhibition": "0% (inactive)"}
{"compound": "COc1ccc(C(=O)Nc2cccc(C)c2)cc1S(=O)(=O)N1CCOCC1", "inhibition": "1% (inactive)"}
